# RGS8-Gao = modulates binding of RGS8 to human Galphao. AID 1423. actives 0.34% (n = 220,000). response (percent of control binding), % at 10 µM. multiplexed bead flow cytometry; actives lie on both sides; in the data active means response below about 60% or above about 140%; inactive means in between;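 further: Galphao activated as the GDP aluminium fluoride complex binding bead-coupled RGS8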
# RGS16-Gao HTS = RGS16-Galphao interaction regulator (human); O15492+P09471; bead-based flow cytometry RGS16-Galphao binding, fluorescence; actives lie on both sides; binding response (% of control), % at 10 µM; actives 0.38% (n = 220,000);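 further: Galphao activated by GDP with aluminum fluoride before binding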
# Target sequence (O15492 whole entry, looked up): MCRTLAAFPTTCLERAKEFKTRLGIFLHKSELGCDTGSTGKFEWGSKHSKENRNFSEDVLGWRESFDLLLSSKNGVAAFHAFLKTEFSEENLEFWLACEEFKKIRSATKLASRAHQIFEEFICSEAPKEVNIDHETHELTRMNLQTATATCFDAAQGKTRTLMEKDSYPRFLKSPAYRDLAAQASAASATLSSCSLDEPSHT
# Target sequence (P09471 whole entry, looked up): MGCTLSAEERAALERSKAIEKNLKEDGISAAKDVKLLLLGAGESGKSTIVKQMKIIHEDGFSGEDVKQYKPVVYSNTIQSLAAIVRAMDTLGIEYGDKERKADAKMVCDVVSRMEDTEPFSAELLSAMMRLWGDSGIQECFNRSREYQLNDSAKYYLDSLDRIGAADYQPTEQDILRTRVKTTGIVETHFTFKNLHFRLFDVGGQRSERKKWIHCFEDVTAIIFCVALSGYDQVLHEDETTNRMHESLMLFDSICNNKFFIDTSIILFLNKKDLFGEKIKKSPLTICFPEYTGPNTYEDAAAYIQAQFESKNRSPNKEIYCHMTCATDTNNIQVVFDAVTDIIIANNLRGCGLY
# RGS7-Gao reg = regulators of human RGS7-Galphao interaction. P09471. Multiplexed bead flow cytometry, RGS7-Galphao binding; actives lie on both sides. binding response (% of control), % at 10 µM. actives 0.35% (n = 220,000). AID 1439; in the data active means binding response below about 49% or above about 150%; inconclusive means no clear call, values can overlap the other calls; inactive means in between;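 further: fluorescent Galphao held in activated GDP-AlF4 state binding bead-coupled RGS7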
# RGS4-Gao reg = human RGS4-Galphao interaction regulation | P09471 | Multiplexed bead flow cytometry, RGS4-Galphao binding; actives lie on both sides | actives 0.33% (n = 220,000) | binding response (% of control), % at 10 µM; in the data active means binding response below about 49% or above about 150%; inactive means in between;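 further: fluorescent Galphao activated with aluminum fluoride binding bead-coupled RGS4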
# RGS-Gao = RGS4-Galphao interaction regulator (human); shares compounds with RGS16-Gao HTS; multiplexed bead flow cytometry, RGS–Galpha-o binding; RGS4–Galpha-o binding response, % at 10 µM; actives 99% (n = 1,600); AID 1504;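 further: fluorescently labeled Galpha-o bound to GDP with aluminium fluoride binding biotinylated RGS beads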
# Avidin counter = biotin-avidin bead binding disruption counter-screen | shares compounds with RGS16-Gao HTS | streptavidin beads, fluorescein-biotin binding, flow cytometry | inhibition, % at 10 µM | 1,700 tested, under 10 active;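 active means inhibition above 50%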;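 further: median green fluorescence of gated singlet beads compared with DMSO control wells; 0% = DMSO wells and 100% = complete loss of bead fluorescence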
# RGS8-Gao confirm = RGS8-Galphao interaction regulation, single point confirmation. shares compounds with RGS16-Gao HTS. bead-based flow cytometry RGS8-Galphao binding, fluorescence; actives lie on both sides. binding response (% of control), % at 10 µM. actives 3% (n = 1,700). AID 1836; in the data active means binding response below about 72% or above about 130%; inactive means in between;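 further: Galphao activated as GDP AlF4 complex before binding bead RGS8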
# RGS7-Gao confirm = confirmation of regulators of human RGS7-Galphao interaction; shares compounds with RGS16-Gao HTS; bead-based flow cytometry RGS7-Galphao binding; actives lie on both sides; response (percent of control binding), % at 10 µM; actives 7.8% (n = 1,700); AID 1837; in the data active means response below about 75% or above about 130%; inactive means in between;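 further: fluorescent Galphao activated with GDP and aluminum fluoride binding bead-coupled RGS7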
# RGS16-Gao conf = confirmation of regulators of human RGS16-Galphao interaction; actives 4% (n = 1,700); bead-based flow cytometry, RGS16-Galphao binding; actives lie on both sides; response (% of control binding), % at 10 µM; shares compounds with RGS16-Gao HTS; in the data active means response below about 74% or above about 130%; inactive means in between;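 further: Galphao activated as the GDP aluminium fluoride complex binding bead-coupled RGS16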
# RGS4-Gao single = RGS4-Galphao interaction regulation, single point confirmation | shares compounds with RGS16-Gao HTS | RGS4-Galphao binding, multiplexed bead flow cytometry; actives lie on both sides | binding response (% of control), % at 10 µM | actives 4% (n = 1,700) | AID 1840; in the data active means binding response below about 74% or above about 130%; inactive means in between
# RGS19-Gao conf = confirmation of regulators of human RGS19-Galphao interaction. shares compounds with RGS16-Gao HTS. bead-based flow cytometry RGS19-Galphao binding; actives lie on both sides. response (percent of control binding), % at 10 µM. actives 5% (n = 1,700). AID 1841; in the data active means response below about 50% or above about 160%; inactive means in between;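 further: 100% = no compound control and 0% = blank background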
# An asterisk follows results filed as active; i = inactive; ? = inconclusive; · = no result given; [ ] = dose if it differs, or a comment. Compounds with a hit are over-represented: about 0.78% of the library has one in this group of screens. Unless noted, how the calls were made is not given here.
SMILES,RGS8-Gao,RGS16-Gao HTS,RGS7-Gao reg,RGS4-Gao reg,Avidin counter,RGS8-Gao confirm,RGS7-Gao confirm,RGS16-Gao conf,RGS4-Gao single,RGS19-Gao conf,others
CCN(C(=O)CSc1ccc2ccccc2n1)C1CCS(=O)(=O)C1 (stereo not drawn),103.8,108.9,102.6,104.5,·,·,·,·,·,·,
CN(C)S(=O)(=O)c1cccc(-n2sc3ccccc3c2=O)c1,55.3*,17.1*,?,93.4,·,·,·,·,·,·,RGS-Gao=93.4*
COC(=O)c1sccc1NC(=O)c1c(C)noc1C,95.6,92.1,97.0,96.7,·,·,·,·,·,·,
Cc1cc(=O)oc(C)c1C(=O)OCC(=O)c1ccccc1,104.2,107.7,100.4,102.5,·,·,·,·,·,·,
Cc1ccc(-n2sc3ccccc3c2=O)cc1S(=O)(=O)N1CCCCC1,43.1*,-11.6,97.0,74.8,·,·,·,·,·,·,RGS-Gao=74.8*
O=C(N/N=C/c1cn(-c2ccccc2)nc1-c1cccnc1)c1cccnc1,103.2,104.3,174.1*[activator],112.0,0.6,100.4,104.9,102.6,101.2,106.5,RGS-Gao=112.0*
COc1ccc(NC(=O)CSc2nc(-c3ccc(C)cc3)cc(C(F)(F)F)c2C#N)cc1,93.5,95.5,98.8,92.6,·,·,·,·,·,·,
O=C(Cc1ccc(Cl)cc1)Oc1cccc2cccnc12,65.5,22.4*,82.3,78.9,0.5,97.9,96.0,96.5,99.0,84.1,RGS-Gao=78.9*
COc1ccc(NC(=S)Nc2ccc(OCc3ccccc3)cc2)c(OC)c1,117.2,37.0,164.9*[activator],139.6,0.9,103.1,102.8,102.0,101.3,105.0,RGS-Gao=139.6*
COc1ccccc1N1CCN(C(=O)CSc2nc(N)cc(=O)[nH]2)CC1,88.6,113.3,277.0*[activator],88.2,1.1,104.3,106.0,106.2,105.1,129.3,RGS-Gao=88.2*
C=C1SC(=Nc2ccccc2Cl)N(C(=O)c2sc3ccccc3c2Cl)C1(C)C,9.4*,-13.2*,?,-16.1*,0.0,100.5,98.3,100.3,98.9,103.3,
Cc1c(NC(=O)CSc2n[nH]c(=O)n2-c2ccccc2)c(=O)n(-c2ccccc2)n1C,104.2,108.4,109.3,106.1,·,·,·,·,·,·,
O=C(Cn1cccc1)Nc1ccc(F)cc1F,100.7,98.7,99.8,105.2,·,·,·,·,·,·,
CCCc1[nH]nc2c1C(c1ccncc1)C(C#N)=C(N)O2 (stereo not drawn),98.8,100.7,96.3,99.6,·,·,·,·,·,·,
O=C(CSc1ncnc2c1oc1ccccc12)Nc1nccs1,132.4,153.7,155.4*[activator],146.4,-0.8,111.8,106.8,106.5,101.6,93.8,RGS-Gao=146.4*
O=C(CNCCCO)Nc1cc(C(F)(F)F)cc(NC(=O)CNCCCO)c1Cl,102.1,104.8,100.5,102.2,·,·,·,·,·,·,
COc1ccc2c(Cl)c(C(=O)N/N=C/c3c(C)[nH]c4ccccc34)sc2c1,105.3,127.8,156.1*[activator],139.4,1.0,121.1,267.4*[activator],175.1*[activator],186.8*[activator],368.2*[activator],RGS-Gao=139.4*
O=S(=O)(NCCOc1ccccc1)c1ccc2ccccc2c1,85.7,-1.5*,89.3,89.6,·,·,·,·,·,·,RGS-Gao=89.6*
O=C(Cn1c(=O)c(=O)n(Cc2ccccc2)c2ccc(Cl)cc21)Nc1cc(F)ccc1F,97.5,98.7,102.7,99.0,·,·,·,·,·,·,
COC(=O)c1sccc1NC(=O)c1cc(C)on1,109.9,·,96.0,98.8,-0.6,99.5,102.8,102.2,100.3,112.2,
CC(=O)c1c(C)[nH]c(C2=NNC(=NCc3ccccc3)SC2)c1C,98.3,99.5,101.1,95.1,·,·,·,·,·,·,

# From PubChem BioAssay
